The values that follow come from ChEMBL document CHEMBL1961873, “Compounds: GSK PKIS; Assays: Nanosyn kinase panel” (2012).

Assay [1] concerns the target Tyrosine-protein kinase Fer (Homo sapiens) (UniProt P16591). Particulars: at 1 µM.
Assay [2] has as its target Tyrosine-protein kinase Fes/Fps (Homo sapiens) (UniProt P07332). Particulars: at 0.1 µM.
The target is the same in assay [3]. Particulars: at 1 µM.
In assay [4] the target is Fibroblast growth factor receptor 1 (Homo sapiens) (UniProt P11362). Particulars: at 0.1 µM.
Fibroblast growth factor receptor 1 (Homo sapiens), sequence (P11362 22-822 limits assumed): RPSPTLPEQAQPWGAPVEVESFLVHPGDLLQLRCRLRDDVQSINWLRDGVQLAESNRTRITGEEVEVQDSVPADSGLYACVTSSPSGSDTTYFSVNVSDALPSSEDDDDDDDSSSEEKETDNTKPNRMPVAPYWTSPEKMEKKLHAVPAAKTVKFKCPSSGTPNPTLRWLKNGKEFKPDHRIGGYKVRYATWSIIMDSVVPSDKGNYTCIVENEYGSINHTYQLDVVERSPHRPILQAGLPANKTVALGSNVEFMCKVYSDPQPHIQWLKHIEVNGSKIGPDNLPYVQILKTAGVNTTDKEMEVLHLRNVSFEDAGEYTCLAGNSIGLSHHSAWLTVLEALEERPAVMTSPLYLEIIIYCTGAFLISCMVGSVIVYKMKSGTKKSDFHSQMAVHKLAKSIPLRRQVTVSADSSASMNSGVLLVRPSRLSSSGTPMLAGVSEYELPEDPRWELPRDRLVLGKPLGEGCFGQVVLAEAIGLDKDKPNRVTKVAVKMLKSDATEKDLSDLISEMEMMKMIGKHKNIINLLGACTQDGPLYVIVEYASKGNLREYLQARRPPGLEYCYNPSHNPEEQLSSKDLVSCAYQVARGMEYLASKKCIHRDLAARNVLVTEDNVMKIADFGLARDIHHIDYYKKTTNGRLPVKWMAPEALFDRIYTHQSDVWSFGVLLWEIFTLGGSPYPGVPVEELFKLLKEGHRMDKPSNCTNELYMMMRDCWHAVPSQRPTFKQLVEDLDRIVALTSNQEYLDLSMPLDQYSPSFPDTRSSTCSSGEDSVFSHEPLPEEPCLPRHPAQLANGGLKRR
Assay [5] has the same target. Particulars: at 1 µM.
For assay [6], the target named is Fibroblast growth factor receptor 2 (Homo sapiens) (UniProt P21802). Particulars: at 0.1 µM.
Fibroblast growth factor receptor 2 (Homo sapiens), sequence (P21802 22-821 limits assumed): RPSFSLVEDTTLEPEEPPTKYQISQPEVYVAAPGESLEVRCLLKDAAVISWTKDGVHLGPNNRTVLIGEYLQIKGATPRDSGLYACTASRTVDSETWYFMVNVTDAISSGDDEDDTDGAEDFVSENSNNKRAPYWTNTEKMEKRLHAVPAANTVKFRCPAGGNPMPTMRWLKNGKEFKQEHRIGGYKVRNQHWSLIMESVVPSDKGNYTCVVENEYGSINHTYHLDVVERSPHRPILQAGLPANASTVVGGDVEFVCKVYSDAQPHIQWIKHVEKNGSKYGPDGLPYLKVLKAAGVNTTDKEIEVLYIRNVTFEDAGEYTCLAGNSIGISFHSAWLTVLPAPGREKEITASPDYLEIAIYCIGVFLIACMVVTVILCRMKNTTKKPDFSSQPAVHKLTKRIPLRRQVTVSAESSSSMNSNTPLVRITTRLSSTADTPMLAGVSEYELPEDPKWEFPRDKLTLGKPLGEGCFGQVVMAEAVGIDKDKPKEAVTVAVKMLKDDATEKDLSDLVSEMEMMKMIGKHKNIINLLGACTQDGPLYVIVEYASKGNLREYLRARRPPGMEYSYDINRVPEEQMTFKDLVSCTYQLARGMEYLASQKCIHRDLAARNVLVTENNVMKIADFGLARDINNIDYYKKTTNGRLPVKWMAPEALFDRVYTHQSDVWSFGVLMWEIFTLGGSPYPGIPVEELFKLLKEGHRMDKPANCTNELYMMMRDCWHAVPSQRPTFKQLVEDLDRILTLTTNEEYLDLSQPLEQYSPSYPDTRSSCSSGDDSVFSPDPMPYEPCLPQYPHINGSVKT
The target is the same in assay [7]. Particulars: at 1 µM.
Assay [8] addresses Fibroblast growth factor receptor 3 (Homo sapiens) (UniProt P22607). Particulars: at 0.1 µM.
The target is the same in assay [9]. Particulars: at 1 µM.
The target in assay [10] is Fibroblast growth factor receptor 4 (Homo sapiens) (UniProt P22455). Particulars: at 0.1 µM.
The target is the same in assay [11]. Particulars: at 1 µM.
The target in assay [12] is Tyrosine-protein kinase Fgr (Homo sapiens) (UniProt P09769). Particulars: at 0.1 µM.
Tyrosine-protein kinase Fgr (Homo sapiens), sequence (P09769 2-529 limits assumed): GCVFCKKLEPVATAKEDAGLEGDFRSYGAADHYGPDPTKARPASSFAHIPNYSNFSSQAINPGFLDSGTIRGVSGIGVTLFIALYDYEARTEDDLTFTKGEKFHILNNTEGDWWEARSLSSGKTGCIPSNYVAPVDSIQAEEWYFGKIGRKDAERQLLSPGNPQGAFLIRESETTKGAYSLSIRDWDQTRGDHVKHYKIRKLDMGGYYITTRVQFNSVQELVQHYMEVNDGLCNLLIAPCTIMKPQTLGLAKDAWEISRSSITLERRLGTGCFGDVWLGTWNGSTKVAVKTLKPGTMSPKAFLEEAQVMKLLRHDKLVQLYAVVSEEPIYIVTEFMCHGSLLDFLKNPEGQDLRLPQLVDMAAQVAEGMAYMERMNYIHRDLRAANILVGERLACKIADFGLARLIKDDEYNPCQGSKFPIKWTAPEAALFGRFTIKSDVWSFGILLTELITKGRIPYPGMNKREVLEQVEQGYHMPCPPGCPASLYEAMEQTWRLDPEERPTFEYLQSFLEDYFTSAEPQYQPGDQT
For assay [13] the target is unchanged. Particulars: at 1 µM.
In assay [14] the target is Vascular endothelial growth factor receptor 1 (Homo sapiens) (UniProt P17948). Particulars: at 0.1 µM.
For assay [15] the target is unchanged. Particulars: at 1 µM.
In assay [16] the target is Receptor-type tyrosine-protein kinase FLT3 (Homo sapiens) (UniProt P36888). Particulars: at 0.1 µM.
Assay [17] shares this target. Particulars: at 1 µM.
Assay [18] relates to T1, Receptor-type tyrosine-protein kinase FLT3 (Homo sapiens), P36888 [D835Y].
T1 sequence (whole entry): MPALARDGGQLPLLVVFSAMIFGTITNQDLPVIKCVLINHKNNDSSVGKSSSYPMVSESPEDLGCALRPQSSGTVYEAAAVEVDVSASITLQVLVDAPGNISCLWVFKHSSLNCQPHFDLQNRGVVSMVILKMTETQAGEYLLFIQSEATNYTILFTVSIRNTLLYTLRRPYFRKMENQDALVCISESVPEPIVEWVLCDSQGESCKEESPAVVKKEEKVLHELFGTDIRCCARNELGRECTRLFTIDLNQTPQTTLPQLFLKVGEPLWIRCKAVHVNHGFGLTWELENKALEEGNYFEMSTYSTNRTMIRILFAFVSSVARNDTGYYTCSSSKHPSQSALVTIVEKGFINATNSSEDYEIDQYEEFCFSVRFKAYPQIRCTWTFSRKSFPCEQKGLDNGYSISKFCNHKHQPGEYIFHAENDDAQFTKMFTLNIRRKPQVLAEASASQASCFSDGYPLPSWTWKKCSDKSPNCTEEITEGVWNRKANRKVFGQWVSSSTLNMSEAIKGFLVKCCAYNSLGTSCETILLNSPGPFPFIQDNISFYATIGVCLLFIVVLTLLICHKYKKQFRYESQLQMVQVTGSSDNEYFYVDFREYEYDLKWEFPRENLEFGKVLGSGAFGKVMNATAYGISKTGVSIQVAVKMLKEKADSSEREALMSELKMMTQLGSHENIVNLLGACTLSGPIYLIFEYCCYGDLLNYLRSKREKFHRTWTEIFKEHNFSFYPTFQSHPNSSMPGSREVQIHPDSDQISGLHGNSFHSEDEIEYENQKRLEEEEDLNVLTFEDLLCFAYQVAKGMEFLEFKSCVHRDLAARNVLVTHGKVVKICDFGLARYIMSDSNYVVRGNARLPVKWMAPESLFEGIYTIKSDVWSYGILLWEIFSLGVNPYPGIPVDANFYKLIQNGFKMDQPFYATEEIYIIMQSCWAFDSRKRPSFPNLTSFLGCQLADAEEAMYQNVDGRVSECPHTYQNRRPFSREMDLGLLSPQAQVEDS
Particulars: at 0.1 µM.

Assay [19] has as its target Non-receptor tyrosine-protein kinase TYK2 (Homo sapiens) (UniProt P29597). Particulars: at 1 µM.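 Also: values are mean percent inhibition of TYK2 kinase.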
The target of assay [20] is T2, Tyrosine-protein kinase receptor TYRO3 (Homo sapiens) (UniProt Q06418).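 Also: reported percentages are averaged inhibition values of TYRO3 kinase activity.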
T2 sequence (whole entry): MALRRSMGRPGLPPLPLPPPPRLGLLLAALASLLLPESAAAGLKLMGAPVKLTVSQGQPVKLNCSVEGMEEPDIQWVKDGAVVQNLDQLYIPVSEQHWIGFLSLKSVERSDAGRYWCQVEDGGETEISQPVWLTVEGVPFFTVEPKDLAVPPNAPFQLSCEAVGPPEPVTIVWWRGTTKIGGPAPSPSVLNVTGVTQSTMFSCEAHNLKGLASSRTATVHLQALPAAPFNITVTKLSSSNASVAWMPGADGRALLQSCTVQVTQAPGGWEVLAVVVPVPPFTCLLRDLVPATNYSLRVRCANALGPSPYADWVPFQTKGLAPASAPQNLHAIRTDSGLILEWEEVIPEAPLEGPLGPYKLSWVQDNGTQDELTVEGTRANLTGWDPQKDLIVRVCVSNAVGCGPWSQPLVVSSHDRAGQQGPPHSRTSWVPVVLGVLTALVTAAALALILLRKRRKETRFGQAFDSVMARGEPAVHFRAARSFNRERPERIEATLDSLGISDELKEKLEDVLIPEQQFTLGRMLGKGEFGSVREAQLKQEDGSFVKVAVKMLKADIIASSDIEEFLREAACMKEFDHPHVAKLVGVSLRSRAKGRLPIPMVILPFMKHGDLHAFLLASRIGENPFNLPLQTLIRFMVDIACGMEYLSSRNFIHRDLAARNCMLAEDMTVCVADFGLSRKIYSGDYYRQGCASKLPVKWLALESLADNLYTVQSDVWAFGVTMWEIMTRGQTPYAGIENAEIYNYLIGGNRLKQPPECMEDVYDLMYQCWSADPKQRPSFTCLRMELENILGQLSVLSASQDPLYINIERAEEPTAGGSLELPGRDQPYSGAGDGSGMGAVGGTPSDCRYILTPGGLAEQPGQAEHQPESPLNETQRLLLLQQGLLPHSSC
Particulars: at 0.1 µM.

The term inhibition denotes the change of the read-out against control, counted positive when it falls.

Fibroblast growth factor receptor 3 (Homo sapiens), sequence (P22607 23-806 limits assumed): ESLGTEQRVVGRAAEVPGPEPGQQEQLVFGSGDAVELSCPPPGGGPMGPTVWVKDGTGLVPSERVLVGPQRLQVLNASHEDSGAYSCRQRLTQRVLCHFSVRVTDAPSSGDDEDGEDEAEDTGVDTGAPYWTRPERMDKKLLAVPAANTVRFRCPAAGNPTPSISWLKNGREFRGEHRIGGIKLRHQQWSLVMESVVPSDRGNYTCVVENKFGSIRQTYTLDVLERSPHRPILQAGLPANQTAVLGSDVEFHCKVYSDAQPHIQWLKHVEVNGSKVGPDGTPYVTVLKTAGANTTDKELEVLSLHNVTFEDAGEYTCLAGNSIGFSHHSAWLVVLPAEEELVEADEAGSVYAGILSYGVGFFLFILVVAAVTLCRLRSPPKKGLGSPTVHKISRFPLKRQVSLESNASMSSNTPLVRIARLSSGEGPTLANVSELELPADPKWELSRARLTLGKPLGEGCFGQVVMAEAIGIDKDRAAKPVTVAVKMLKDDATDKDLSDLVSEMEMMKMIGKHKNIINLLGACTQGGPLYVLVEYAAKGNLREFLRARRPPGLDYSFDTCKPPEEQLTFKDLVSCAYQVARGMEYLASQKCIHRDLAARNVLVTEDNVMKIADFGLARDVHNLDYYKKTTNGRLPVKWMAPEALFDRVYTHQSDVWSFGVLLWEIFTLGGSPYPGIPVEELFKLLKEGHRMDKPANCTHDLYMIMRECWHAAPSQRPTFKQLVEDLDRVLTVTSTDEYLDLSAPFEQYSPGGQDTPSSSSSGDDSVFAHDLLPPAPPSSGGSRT
Tyrosine-protein kinase Fes/Fps (Homo sapiens), sequence (P07332 whole entry): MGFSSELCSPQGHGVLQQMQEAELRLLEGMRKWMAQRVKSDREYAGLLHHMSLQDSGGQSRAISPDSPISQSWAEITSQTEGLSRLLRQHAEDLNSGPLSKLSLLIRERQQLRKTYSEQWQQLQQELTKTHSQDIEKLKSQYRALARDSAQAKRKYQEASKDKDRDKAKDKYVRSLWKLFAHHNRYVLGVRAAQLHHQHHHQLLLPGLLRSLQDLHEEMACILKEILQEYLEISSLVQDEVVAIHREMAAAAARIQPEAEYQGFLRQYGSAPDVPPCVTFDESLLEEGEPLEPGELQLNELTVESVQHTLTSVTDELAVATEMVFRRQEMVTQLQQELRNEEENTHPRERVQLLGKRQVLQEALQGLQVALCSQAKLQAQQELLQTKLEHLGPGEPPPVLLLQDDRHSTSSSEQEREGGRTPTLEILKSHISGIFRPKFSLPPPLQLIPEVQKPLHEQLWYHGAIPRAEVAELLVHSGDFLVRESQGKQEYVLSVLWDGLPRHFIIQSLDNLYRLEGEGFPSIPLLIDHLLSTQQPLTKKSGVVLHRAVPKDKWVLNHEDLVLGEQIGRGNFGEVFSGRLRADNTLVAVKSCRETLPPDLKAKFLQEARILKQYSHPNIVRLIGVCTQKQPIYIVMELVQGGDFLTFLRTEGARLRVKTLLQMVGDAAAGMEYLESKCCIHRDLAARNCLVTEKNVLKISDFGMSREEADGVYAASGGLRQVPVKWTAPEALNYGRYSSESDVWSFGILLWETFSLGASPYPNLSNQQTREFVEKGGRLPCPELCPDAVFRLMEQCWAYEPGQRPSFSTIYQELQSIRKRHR
Non-receptor tyrosine-protein kinase TYK2 (Homo sapiens), sequence (P29597 whole entry): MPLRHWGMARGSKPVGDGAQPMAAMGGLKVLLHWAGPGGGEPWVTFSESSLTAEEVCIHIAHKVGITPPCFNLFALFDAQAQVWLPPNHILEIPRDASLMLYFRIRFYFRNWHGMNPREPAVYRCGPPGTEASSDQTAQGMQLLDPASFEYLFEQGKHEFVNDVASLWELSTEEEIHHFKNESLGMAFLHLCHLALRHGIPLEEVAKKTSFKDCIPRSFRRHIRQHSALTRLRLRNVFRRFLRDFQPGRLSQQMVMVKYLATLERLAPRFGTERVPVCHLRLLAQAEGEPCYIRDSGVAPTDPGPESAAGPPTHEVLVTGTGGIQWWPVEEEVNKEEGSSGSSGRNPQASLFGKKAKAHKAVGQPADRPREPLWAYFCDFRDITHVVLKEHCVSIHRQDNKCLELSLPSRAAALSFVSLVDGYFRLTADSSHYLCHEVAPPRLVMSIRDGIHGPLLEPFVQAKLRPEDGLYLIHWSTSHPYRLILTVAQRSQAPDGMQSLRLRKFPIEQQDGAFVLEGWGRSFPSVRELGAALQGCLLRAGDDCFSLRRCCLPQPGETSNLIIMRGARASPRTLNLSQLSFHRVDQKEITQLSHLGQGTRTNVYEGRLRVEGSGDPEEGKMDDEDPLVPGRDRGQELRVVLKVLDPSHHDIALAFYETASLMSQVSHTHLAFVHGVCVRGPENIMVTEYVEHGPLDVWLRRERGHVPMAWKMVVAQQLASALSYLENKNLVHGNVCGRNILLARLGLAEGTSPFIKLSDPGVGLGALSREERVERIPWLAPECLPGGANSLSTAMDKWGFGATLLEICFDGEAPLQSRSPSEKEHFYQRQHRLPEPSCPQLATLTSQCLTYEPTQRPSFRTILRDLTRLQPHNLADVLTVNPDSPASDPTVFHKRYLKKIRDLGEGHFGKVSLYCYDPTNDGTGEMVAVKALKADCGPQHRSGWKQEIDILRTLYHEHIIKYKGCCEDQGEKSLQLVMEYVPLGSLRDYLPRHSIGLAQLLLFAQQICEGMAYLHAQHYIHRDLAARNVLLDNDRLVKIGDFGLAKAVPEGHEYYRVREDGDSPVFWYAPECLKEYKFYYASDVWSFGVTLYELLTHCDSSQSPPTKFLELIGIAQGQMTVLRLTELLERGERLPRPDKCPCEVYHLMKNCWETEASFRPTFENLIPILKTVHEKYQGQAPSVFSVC

For the molecule `CS(=O)(=O)CCN(CC#N)Cc1ccc(-c2ccc3ncnc(Nc4ccc(OCc5cccc(F)c5)c(Cl)c4)c3c2)o1`, the inhibition in [1] was 1.14%; in assay [2], 0.82%; in assay [3], 0.27%; in assay [4] it was -3.34%; in assay [5], -4.3%; in assay [6] it was -1.21%. In addition, the inhibition in assay [7] is -2.13%; in assay [8], -1.19%; in [9] it was -0.34%; in assay [10], 0.11%; in assay [11], -4.08%; in [12], 0.96%. Further, the inhibition in assay [13] was 1.68%; in assay [14], 3.08%; in assay [15] it was 6.33%; in assay [16] it was -0.67%; in [17], 2.32%; in [18], -4.23%. For the same molecule, the inhibition was -4.41% in assay [19] and -1.18% in [20].

Regarding `O=C1Nc2ccc(C(=O)c3ccco3)cc2C1=Cc1cc(Cl)c(O)c(Cl)c1`, the inhibition turned out to be 11.5% in assay [1]; 1.95% in assay [2]; 2.89% in [3]; 3.35% in [4]; 8.23% in assay [5]; 6.09% in [6]. For the same molecule, the inhibition in assay [7] was 25.8%; in assay [8], 9.26%; in assay [9], 19.1%; in assay [10], 2.69%; in [11], 7.04%; in assay [12] it was 2.46%. Further, the inhibition was determined as 11.6% in assay [13]; 1.07% in [14]; 4.42% in assay [15]; 1.69% in assay [16]; 12.7% in [17]; 4.82% in assay [18]. The inhibition is 26.4% in assay [19] and 1.96% in assay [20].

`O=C1NC(=O)C(c2cccc(Cl)c2)=C1Nc1ccc(O)c(Cl)c1`: the inhibition in assay [1] is 5.56%; in [2], 0.55%; in [3] it was 1.14%; in assay [4], -2.65%; in [5] it was 6.97%; in [6] it was 3.82%. In addition, the inhibition in assay [7] is 32.5%; in [8], 4.37%; in [9], 21.3%; in assay [10], -2.1%; in assay [11], 2.43%; in [12] it was -2.2%. In addition, the inhibition was 3.74% in assay [13]; 0.72% in [14]; 1.36% in assay [15]; -1.02% in assay [16]; 0.95% in assay [17]; -6.93% in assay [18]. For the same molecule, the values for the inhibition in assay [19] and in assay [20] were 20% and -0.43%, respectively.

In the case of `O=C1NC(=O)C(c2ccccc2Cl)=C1Nc1cccc(O)c1`, the inhibition in assay [1] came out at 2.82%; in [2], 1.81%; in [3], 2.5%; in assay [4], 4.34%; in [5], 7.05%; in [6], 3.39%. The inhibition was -3.75% in assay [7]; 2.9% in assay [8]; 2.97% in [9]; 1.92% in assay [10]; 0.13% in assay [11]; 1.27% in assay [12]. For the same molecule, the inhibition in assay [13] was determined as 2.07%; in [14], 0.36%; in assay [15], 0.77%; in assay [16] it was 2.15%; in assay [17], 2.8%; in assay [18] it was 3.17%. Moreover, the inhibition was -2.87% in assay [19] and 1.29% in [20].

For `Cc1ccc(C(=O)NC2CCCCC2)cc1-c1ccc(C(=O)NCC2CC2)cc1`, the inhibition in assay [1] came to 4.17%; in assay [2], 3.08%; in assay [3] it was 2.29%; in [4], 3.66%; in assay [5] it was 5.66%; in [6] it was 2.75%. Besides, the inhibition in [7] is 6.2%; in assay [8], 4.11%; in assay [9], 4.7%; in assay [10] it was -0.52%; in [11] it was 2.89%; in assay [12], 2.07%. Moreover, the inhibition in assay [13] is 5.25%; in assay [14], 2.97%; in assay [15], 2.09%; in [16] it was 0.22%; in [17] it was -0.64%; in assay [18], -1.58%. For the same molecule, the inhibition in assay [19] is -2.34%; in assay [20], 1.42%.

Take `NC(=O)c1ccc(-c2nc(-c3ccccn3)c(-c3ccc4c(c3)OCO4)[nH]2)cc1`: the inhibition is 6.64% in assay [1]; 1.52% in assay [2]; 2.16% in assay [3]; -0.93% in assay [4]; 2.26% in [5]; 0.95% in assay [6]. The inhibition was 1.31% in assay [7]; 2.79% in assay [8]; 1.9% in [9]; 4.19% in assay [10]; -0.14% in [11]; 3.69% in [12]. In addition, the inhibition is 5.27% in assay [13]; -0.48% in assay [14]; -1% in assay [15]; 1.89% in assay [16]; 2.37% in assay [17]; 1.11% in assay [18]. In addition, the inhibition was -0.31% in assay [19] and 2.08% in assay [20].

As to `CC1=C(C(=O)Nc2ccc3[nH]ncc3c2)C(c2ccc3ccccc3c2)CC(=O)N1` (stereo not given), the inhibition in [1] was determined as 7.14%; in [2], 1.76%; in assay [3], 2.99%; in assay [4], 1.46%; in [5], 13.2%; in assay [6], 5.6%. Also, the inhibition was 31.6% in assay [7]; 9.54% in [8]; 22.8% in assay [9]; 0.62% in [10]; 10.6% in assay [11]; 3.21% in assay [12]. Moreover, the inhibition is 15.1% in [13]; 2.44% in [14]; 4.08% in assay [15]; 0.05% in assay [16]; 3.17% in [17]; 0.1% in [18]. The results for the inhibition in [19] and in assay [20] were 4.98% and 3.61%, respectively.
